From PubChem BioAssay
Several values for one entry are separate records, joined by “and”; a condition that tells them apart may be missing. Identical values can stand only once. A number with no mark means an inactive call.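 Rule for the calls: active = compounds killing one labelled cell type while sparing the other, by normalised counts and ratio limits, not self-fluorescent; inactive = the rest.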

Assay: EMT-state selective cytotoxicity in co-culture – imaging, PC-3E GFP, TEM4-18 mCherry, primary screen (AID 1345086);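 note: normalised mesenchymal count divided by normalised epithelial count so high means epithelial killing; cells exposed to compound for 72 h before imaging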
Conditions: PC-3E GFP / TEM4-18 mCherry co-culture, imaging cell counts; at 1 µM; actives lie on both sides; counts scaled to control wells, 1 = unselective

Structure (SMILES) | red/green cell ratio (normalised)
CC(C)=CCC/C(C)=C\CC1=C(C)C(=O)c2ccccc2C1=O | 0.98
C[C@]12CCC3c4ccc(OC(=O)c5ccccc5)cc4CCC3C1CC[C@@H]2O (stereo not given in full) | 1.1
CO/C(C)=C1/C(=O)C(CO)OC1O (stereo not given) | 1.02
CC(=O)O[C@H]1CCC2(C)C3=C(CCC2C1(C)C)[C@@]1(C)CC[C@@H](C(C)CCC=C(C)C)[C@]1(C)CC3 (stereo not given in full) | 1.21
CC1CN(c2c(F)c(N)c3c(=O)c(C(=O)O)cn(C4CC4)c3c2F)C[C@H](C)N1 (stereo not given in full) | 0.99
Cc1ccc(S[C@H]2OC(COCc3ccccc3)C(OC(=O)CCC(=O)O)[C@@H]3OC(=O)N[C@H]23)cc1 (stereo not given in full) | 0.99
CC(=O)OCC1O[C@@H](OC(C)=O)C(NC(=O)OCc2ccccc2)[C@@H](OC(C)=O)C1OC(C)=O (stereo not given in full) | 0.94
COC(=O)C12C(C(C)=O)OC(CC(O)C1O)C2C (stereo not given) | 0.97
COc1cc(C(=O)O)cc(OC)c1O | 1.08
COC(=O)C[C@H]1C2(C)CC34OC5(C)O[C@]6(C7/C(=C(/OC)C(C)C)C(=O)O[C@@H](c8ccoc8)[C@]7(C)C(OC(=O)C(C)C)[C@@H](OC)[C@]6(O5)C13C)[C@H](OC)[C@@]4(OC)C2OC(C)=O (stereo not given in full) | 0.95
CC(C)[C@H]1COC(=O)N1C(=O)CC(C)N1C(=S)OC[C@H]1c1ccccc1 (stereo not given in full) | 1.05
O=C(O)c1cc(O)c2c(c1)[C@@H]([C@@H]1c3cc(C(=O)O)cc(O)c3C(=O)c3c(O[C@H]4O[C@H](CO)[C@@H](O)[C@H](O)[C@H]4O)cccc31)c1cccc(O[C@H]3O[C@H](CO)[C@@H](O)[C@H](O)[C@H]3O)c1C2=O | 0.83
O=C(NCC1O[C@@H](OC2C(NC(=O)OCc3ccccc3)C[C@@H](NC(=O)OCc3ccccc3)[C@H](OC3OC(COS(=O)(=O)O)[C@@H](OS(=O)(=O)O)[C@H](NC(=O)OCc4ccccc4)[C@H]3OS(=O)(=O)O)[C@H]2OS(=O)(=O)O)[C@H](OS(=O)(=O)O)[C@@H](OS(=O)(=O)O)C1OS(=O)(=O)O)OCc1ccccc1 (stereo not given in full) | 1.03
CCC1OC(=O)[C@H](C)C(=O)[C@H](C)[C@@H](OC2O[C@H](C)C[C@H](N(C)C)[C@H]2O)[C@](C)(OC)C[C@@H](C)C(=O)[C@H](C)[C@H]2N(CCCCn3cnc(-c4cccnc4)c3)C(=O)O[C@@]12C (stereo not given in full) | 1.16
C=C1CC[C@@]2(C)[C@H](C)CC[C@H](O)[C@@]2(CCC=C(C)C)[C@@H]1Cc1c[nH]c2ccccc12 | 0.97
COc1c(F)c(F)cc(C(=O)O)c1F | 1.1 and 1.01
CC(C)c1c(O)ccc2c1CCC1C(C)(C)CCC[C@]21C (stereo not given in full) | 0.99
Cc1cc(O)c2c(c1)Cc1cccc(O)c1C2=O | 0.94
O=C1OCC[C@H]1Oc1ccc(Oc2cnc3ccc(Cl)cc3n2)cc1 | 1.01
CCC(CCC(C)[C@H]1CCC2C3CC=C4C[C@@H](O)CC[C@]4(C)C3CC[C@@]21C)C(C)C (stereo not given in full) | 1.04
COC(=O)[C@@H]1C(O)CC[C@H]2CN3CCc4c([nH]c5ccccc45)[C@@H]3C[C@@H]21 (stereo not given in full) | 1.2
COc1cc(N)cc(OC)c1 | 0.94
NCC1O[C@@H](OC2C(N)C[C@@H](N)C(OC3OC(CO)[C@@H](O)C(N)[C@H]3O)[C@H]2O)C(O)CC1O (stereo not given in full) | 1.05
CN(C)c1cccc2c(S(N)(=O)=O)cccc12 | 1.01
Nc1nc2ncc(CNc3ccc(C(=O)NC(CCC(=O)O)C(=O)O)cc3)nc2c(=O)[nH]1 (stereo not given) | 1.18
Nc1nc(Cl)nc2c1ncn2C1O[C@H](CO)[C@@H](O)[C@@H]1F (stereo not given in full) | 1.78
O=c1cc(-c2ccccc2)oc2cc(O[C@@H]3O[C@H](CO)[C@@H](O)[C@H](O)[C@H]3O)c(O)c(O)c12 | 0.89
CC(CC(=O)N1C(=O)OC[C@@H]1Cc1ccccc1)N1C(=S)OC[C@H]1c1ccccc1 (stereo not given in full) | 0.87
Cc1c(O)c(O)cc2oc3cc(O)cc(O)c3c(=O)c12 | 1.06
C[C@H]1C[C@H]2C(=O)O[C@H]([C@@H](C)CCCC[C@@H](C)O)C[C@@H](O)[C@H](C)C(=O)NC(Cc3ccccc3)C(=O)N2C1 (stereo not given in full) | 0.93
